Eight compounds from PubChem BioAssay (NCI) can be followed below.

Test systems include SK-MEL-2 melanoma; EKVX NSCLC; SN12C renal; UO-31 renal; TK-10 renal; ACHN renal; CAKI-1 renal; A498 renal; CCRF-CEM leukemia; MOLT-4 leukemia; RPMI-8226 leukemia; OVCAR-8 ovarian; OVCAR-5 ovarian; OVCAR-4 ovarian; SK-OV-3 ovarian; IGROV1 ovarian; OVCAR-3 ovarian; HS 578T breast; NCI/ADR-RES ovarian.
What all share (assay): NCI-60 one-dose screen, 48 h (100 = growth as untreated, 0 = no growth, -100 = all killed)
Conditions in all cases: 10 µM unless noted

Compounds without any hit were thinned out: in the full panel of roughly 83,000, 20% have a hit.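 The test compound was applied at a single concentration to cells in 96-well plates for 48 hours, and percent growth was recorded.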 A number with no mark means an inactive call. Active and inactive are the calls of the source. How the source made its calls: active means growth percent below 10; inactive means the rest.

On to `c1ccc2c(-c3nc(-c4c[nH]c5ccncc45)cs3)c[nH]c2c1`, for which the growth was 97.8% in the assay on SK-MEL-2 melanoma; 35% in the assay with EKVX NSCLC; 68.9% with SN12C renal; 44.4% in the assay with UO-31 renal; 56.4% in the assay with TK-10 renal; 23.5% in the assay with ACHN renal. Also, the growth in the assay on CAKI-1 renal is 17.1%; in the assay on A498 renal, 85.5%; in the assay with CCRF-CEM leukemia, 2.54% (active); with MOLT-4 leukemia it was 30%; with RPMI-8226 leukemia it was 10.9%; with OVCAR-8 ovarian, 60.2%. Moreover, the growth was 70.8% with OVCAR-5 ovarian; 59.5% in the assay with OVCAR-4 ovarian; 73.3% with SK-OV-3 ovarian; 54.2% in the assay with IGROV1 ovarian; 72.3% with OVCAR-3 ovarian; 72.3% in the assay on HS 578T breast. The growth with NCI/ADR-RES ovarian is 72.7%.

Regarding `COc1ccc(C(=S)N2CCN(c3cccc(C)c3)CC2)cc1OC`, the growth was 34% in the assay on SK-MEL-2 melanoma; 102% in the assay with EKVX NSCLC; 75% in the assay with SN12C renal; 76% with UO-31 renal; 92.7% in the assay on TK-10 renal; 79.7% with ACHN renal. Moreover, the growth in the assay with CAKI-1 renal was 62.5%; in the assay with A498 renal it was 86.4%; in the assay with CCRF-CEM leukemia, 74%; in the assay on MOLT-4 leukemia, 54.8%; in the assay with RPMI-8226 leukemia it was 80%; in the assay on OVCAR-8 ovarian, 76.6%. The growth is 93.4% in the assay with OVCAR-5 ovarian; 103% in the assay with OVCAR-4 ovarian; 88.5% in the assay with SK-OV-3 ovarian; 42.4% in the assay with IGROV1 ovarian; 41.1% in the assay on OVCAR-3 ovarian; 103% with HS 578T breast. Moreover, the growth in the assay on NCI/ADR-RES ovarian is 5.68% (active).

`CCCCCCCCCCCCCCCCCCOc1ccc(CC(=O)OCC[N+](C)(C)C)cc1`: the growth in the assay on SK-MEL-2 melanoma was 115%; with EKVX NSCLC it was 101%; with SN12C renal, 94.1%; with UO-31 renal it was 101%; in the assay with TK-10 renal, 93.8%; in the assay with ACHN renal it was 99.9%. In addition, the growth in the assay on CAKI-1 renal was 90.4%; with A498 renal, 119%; with CCRF-CEM leukemia it was 102%; with MOLT-4 leukemia it was 2.06% (active); in the assay with RPMI-8226 leukemia it was 91.7%; in the assay with OVCAR-8 ovarian it was 107%. The growth is 96.8% in the assay on OVCAR-5 ovarian; 97.3% with OVCAR-4 ovarian; 107% in the assay with SK-OV-3 ovarian; 91% in the assay on IGROV1 ovarian; 115% in the assay on OVCAR-3 ovarian; 99.6% in the assay with HS 578T breast. The growth with NCI/ADR-RES ovarian was 99.3%.

Consider `Nc1cc2c(cc1Br)-c1cc(Cl)ccc1C2=O`, for which the growth was 100% in the assay on SK-MEL-2 melanoma; 86.5% in the assay with EKVX NSCLC; 102% with SN12C renal; 67.1% in the assay with UO-31 renal; 115% with TK-10 renal; 100% in the assay on ACHN renal. Further, the growth is 78.5% in the assay with CAKI-1 renal; 102% in the assay with A498 renal; 98.2% in the assay on CCRF-CEM leukemia; 88.2% in the assay on MOLT-4 leukemia; 88.7% with RPMI-8226 leukemia; 99.3% in the assay with OVCAR-8 ovarian. The growth with OVCAR-5 ovarian is 91.8%; in the assay with OVCAR-4 ovarian, 99.9%; in the assay with SK-OV-3 ovarian, 98.7%; with IGROV1 ovarian it was 74.2%; with OVCAR-3 ovarian, 96.5%; in the assay on HS 578T breast, 98.6%. In addition, in the assay on NCI/ADR-RES ovarian, the growth is 106%.

As to `COc1c(B(O)O)cc(F)cc1-c1nc2ccc3[nH]ncc3c2c2c1CCCC2`, the growth in the assay with SK-MEL-2 melanoma is 18.7%; with EKVX NSCLC it was 10.2%; with SN12C renal, 11.6%; in the assay on UO-31 renal, 5.35% (active); with TK-10 renal it was 21.5%; with ACHN renal, 9.67% (active). Also, the growth in the assay on CAKI-1 renal was -5.6% (active); in the assay with A498 renal, -67.9% (active); in the assay on CCRF-CEM leukemia, 10.9%; with MOLT-4 leukemia it was 9.89% (active); in the assay on RPMI-8226 leukemia it was -9.77% (active); in the assay on OVCAR-8 ovarian it was 16.1%. The growth is 15.4% in the assay with OVCAR-5 ovarian; 25.8% with OVCAR-4 ovarian; 19.3% in the assay with SK-OV-3 ovarian; 10.6% in the assay with IGROV1 ovarian; 11.9% with OVCAR-3 ovarian; -2.19% (active) with HS 578T breast. For the same compound, the growth in the assay with NCI/ADR-RES ovarian was 16.1%.

On to `CC(=O)CC(c1cccs1)c1c(-c2ccccc2)[nH]c2ccccc12` (configuration not stated), for which the growth is 94.6% with SK-MEL-2 melanoma; 72.6% with EKVX NSCLC; 93% in the assay with SN12C renal; 71.5% in the assay with UO-31 renal; 134% in the assay with TK-10 renal; 89.9% with ACHN renal. Also, the growth in the assay on CAKI-1 renal was 39.4%; in the assay with A498 renal, 84%; with CCRF-CEM leukemia it was 92.6%; with MOLT-4 leukemia, 86.9%; in the assay on RPMI-8226 leukemia, 78%; in the assay on OVCAR-8 ovarian, 92.5%. Besides, the growth in the assay on OVCAR-5 ovarian is 99.8%; in the assay with OVCAR-4 ovarian it was 82.6%; in the assay with SK-OV-3 ovarian, 90.1%; with IGROV1 ovarian, 83.3%; with OVCAR-3 ovarian it was 86.4%; in the assay with HS 578T breast, 82.1%. Moreover, the growth with NCI/ADR-RES ovarian is 69%.

Turning to `Cc1cccc(OCC(O)CN2CCN(c3ccc(Cl)cc3)CC2)c1` (configuration not stated), the growth in the assay on SK-MEL-2 melanoma is 110%; in the assay on EKVX NSCLC, 115%; with SN12C renal, 100%; with UO-31 renal, 82.4%; in the assay with TK-10 renal, 106%; in the assay with ACHN renal, 108%. Besides, the growth in the assay on CAKI-1 renal was 93.1%; with A498 renal it was 100%; with CCRF-CEM leukemia it was 89%; in the assay on MOLT-4 leukemia, 97.1%; in the assay with RPMI-8226 leukemia, 103%; in the assay on OVCAR-8 ovarian, 94.9%. Further, the growth is 103% in the assay with OVCAR-5 ovarian; 106% with OVCAR-4 ovarian; 115% with SK-OV-3 ovarian; 124% in the assay on IGROV1 ovarian; 104% in the assay with OVCAR-3 ovarian; 107% with HS 578T breast. For the same compound, the growth in the assay with NCI/ADR-RES ovarian was 102%.

With `CSc1ncccc1C(=O)OCC(=O)Nc1oc(C)c2c(C)n[nH]c(=O)c12`, the growth in the assay with SK-MEL-2 melanoma was 92.5%; in the assay on EKVX NSCLC, 71%; in the assay on SN12C renal it was 103%; in the assay with UO-31 renal, 91.7%; in the assay on TK-10 renal, 102%; with ACHN renal, 106%. For the same compound, the growth was 112% in the assay on CAKI-1 renal; 116% in the assay with A498 renal; 79% in the assay on CCRF-CEM leukemia; 99.4% in the assay with MOLT-4 leukemia; 72.8% in the assay on RPMI-8226 leukemia; 98.6% with OVCAR-8 ovarian. In addition, the growth in the assay with OVCAR-5 ovarian is 94.3%; with OVCAR-4 ovarian it was 104%; in the assay on SK-OV-3 ovarian, 96%; in the assay on IGROV1 ovarian, -4.78% (active); in the assay on OVCAR-3 ovarian, 106%; in the assay on HS 578T breast it was 104%. The growth in the assay with NCI/ADR-RES ovarian is 102%.
